The text below walks through data of PubChem BioAssay (NCATS).

Test [1] has as its system JEG-3. Description: Primary qHTS to identify gynecologic anti-cancer compounds using libraries of approved drugs and bioactive compounds (AID 1345084). Further: nearly all actives have a fitted effect of over 55% in size. The note with it: Gynecologic cancer cell panel viability, ATPlite luminescence, 48 h; series mostly up to 57.5 µM. The essentials: (§1)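 Cells, 1,000 per well, were allowed to settle for 16 h at 37 C before compound addition. Five concentrations were tested for 48 h, and viability was read by ATPlite luminescence after 15 min at room temperature.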
A general note: qHTS replaces the single test concentration by a dilution series.

Test [2] deals with Tov112D. The test is described as above. The note with it: Gynecologic cancer cell panel viability, ATPlite luminescence, 48 h; series mostly up to 57.5 µM. A digest of the protocol: as §1
On the technique in general: In ATP-based viability assays light output follows the ATP content of the culture.

The nature of test [3]: Drug repurposing screens with cells derived from glioblastoma tumor samples (AID 1345199). Further: nearly all actives have a fitted effect of over 40% in size. Further: potency means the concentration at half of the fitted maximal effect. The note with it: GBM patient neurospheres viability, ATP luminescence, 48 h. The essentials:
(§2)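 Four patient lines of CD133+ GBM neurospheres were screened at several concentrations; hits were retested in those lines plus three slower-growing GBM lines, using 48-hour treatment and ATP-based viability.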

Test [4] deals with HeLa. Description: Primary qHTS to identify gynecologic anti-cancer compounds using libraries of approved drugs and bioactive compounds (AID 1345084). Further: nearly all actives have a fitted effect of over 55% in size. The settings on record: Gynecologic cancer cell panel viability, ATPlite luminescence, 48 h; series mostly up to 57.5 µM. A digest of the protocol: as §1
Test [5] concerns Hek293T. The description is as above. The note with it: Gynecologic cancer cell panel viability, ATPlite luminescence, 48 h, control line for the selectivity index; series mostly up to 57.5 µM. A digest of the protocol:
as §1

The subject of test [6] is OV90. Described as above. The settings on record: Gynecologic cancer cell panel viability, ATPlite luminescence, 48 h; series mostly up to 57.5 µM. The essentials:
as §1

Test [7] has as its system PA-1. The description is as above. The settings on record: Gynecologic cancer cell panel viability, ATPlite luminescence, 48 h; series mostly up to 57.5 µM. A digest of the protocol: as §1
The test system of test [8] is Tov-21-G. Described as above. The settings on record: Gynecologic cancer cell panel viability, ATPlite luminescence, 48 h; series mostly up to 57.5 µM. A digest of the protocol:
as §1

Test [9] concerns astro. Kind of test: Drug repurposing screens with cells derived from glioblastoma tumor samples (AID 1345199). Further: nearly all actives have a fitted effect of over 40% in size. Further: potency means the concentration at half of the fitted maximal effect. The note with it: viability, ATP luminescence, 48 h; series mostly up to 45.9 µM. A digest of the protocol:
as §2

Test [10] relates to SKOV3. Description: Primary qHTS to identify gynecologic anti-cancer compounds using libraries of approved drugs and bioactive compounds (AID 1345084). Further: nearly all actives have a fitted effect of over 55% in size. The note with it: Gynecologic cancer cell panel viability, ATPlite luminescence, 48 h; series mostly up to 57.5 µM. A digest of the protocol: as §1
Where [11] appears, read: at 46.1 µM (top of the series), tumour line C.

SMILES strings stand for the structures. Inconclusive results are not listed. Values without a mark were called inactive. Activity calls are given as the source filed them. The call rests on the fitted dose curve; in most records, active means well fitted curve in the direction sought with a large enough effect; inconclusive means small, poorly fitted or top-dose-only effect, or another doubt; inactive means no such curve, though single readings can be large; an effect the other way counts as inactive or inconclusive.
On the % scale 0 is the no-effect control and ±100 the full control effect.

With `CNCCC(Oc1ccc(C(F)(F)F)cc1)c1ccccc1` (stereo not given), the Potency entry in test [1] and in [2] was “inactive” in each case. Also, the activity, negative = cell killing in test [3] (setting [11]) is -4.69%. For the same molecule, the results for the Potency in [3] (tumour line A) and in test [3] (tumour line B) were 3.55 µM (active) and 20 µM (active), respectively.
Turning to `CN(N=O)C(=O)N[C@@H]1[C@@H](O)[C@H](O)[C@@H](CO)O[C@@H]1O`, the Potency entry in test [4], in test [5], in [1], in test [6], in test [7] and in [8] was “inactive” throughout. The Potency entry in test [2] and in [9] was “inactive” each time.
With `NC1CCN(c2cccc(Cl)n2)CC1`, the Potency entry in test [4], in test [5], in [1], in test [6], in [10] and in [8] was “inactive” throughout. Also, the Potency entry in test [2] and in [9] was “inactive” in each case. Moreover, the activity, negative = cell killing in test [3] (at 45.9 µM (top of the series), tumour line B) is -8.95%; in test [3] (at 45.9 µM (top of the series), tumour line D), 3.86%; in [3] (setting [11]), -16%. Moreover, the Potency in test [3] (tumour line A) is 11.2 µM (active).
Consider `COC(=O)C1=C(C)NC(C)=C(C(=O)OC)C1c1ccccc1[N+](=O)[O-]`, for which the Potency entry in test [5], in test [1], in test [6], in test [7], in test [10] and in test [8] was “inactive” each time. The Potency result in test [2] is “inactive”.
Regarding `CNCCCC1c2ccccc2C=Cc2ccccc21`, the Potency result in test [4], in [1] and in test [10] was “inactive” throughout. Further, the activity, negative = cell killing in [3] (at 20 µM (top of the series), tumour line C) is 3.37%. The Potency in test [3] (tumour line A) is 6.31 µM (active).
As to `CC(=O)c1ccc2c(c1)N(CCCN(C)C)c1ccccc1S2`, the Potency result in test [5], in [1], in [7], in test [8], in test [2] and in test [9] was “inactive” throughout.
With `CC(CN1c2ccccc2Sc2ccccc21)N(C)C` (stereo not given), the Potency entry in [4], in test [5], in test [1], in test [7], in test [10] and in test [8] was “inactive” each time. The Potency entry in test [2] is “inactive”. Further, the activity, negative = cell killing in [3] (setting [11]) is -1.52%. Further, the Potency in test [3] (tumour line A) was 14.1 µM (active); in [3] (tumour line B), 20 µM (active); in test [3] (tumour line D) it was 22.4 µM (active); in test [9], 20 µM (active).
